The text below walks through data of PubChem BioAssay AID1159577 (Broad Institute, 2015).

Among all 1,300 compounds or so, about 240 (18%) were called active. Roughly 8% stayed inconclusive and do not appear here. No rule for the calls is given here. Only a sample is shown. Entries that show only a call come without a potency. Potency and affinity values are given separately.

This assay can be described thus: toxicity to human hepatoma HepG2 cells – cell-based, cherry-picked samples, cytotoxicity control, dose response (AID 1159577). The following applies: HepG2 cytotoxicity counterscreen, plate reader; series mostly up to 19.5 µM. (In general: A counterscreen serves to expose hits that act by an unwanted route or on another target.)
Turning to `Cc1ccc(-c2ccc3c(c2)O[C@@H](CN(C)Cc2cccnc2)[C@@H](C)CN([C@@H](C)CO)S3(=O)=O)cc1`, the result was inactive.
In the case of `C[C@H](CO)N1C[C@H](C)[C@H](CN(C)C(=O)Nc2ccc(F)cc2)Oc2cc(/C=C/c3ccccc3)ccc2S1(=O)=O`, the outcome was inactive.
With `C[C@H](CO)N1C[C@H](C)[C@H](CN(C)C(=O)Nc2cc(F)ccc2F)Oc2cc(/C=C/c3ccccc3)ccc2S1(=O)=O`, the call was inactive.
For `C[C@@H]1CN([C@H](C)CO)S(=O)(=O)c2ccc(-c3ccncc3)cc2O[C@H]1CN(C)Cc1ccc(Oc2ccccc2)cc1`, the call was inactive.
Then `CCS(=O)(=O)N1CCC2(CC1)CN(Cc1ccc3c(c1)OCO3)[C@H](CO)c1[nH]c3cc(OC)ccc3c12`, with “inactive”.
As to `CCC(=O)N1[C@H](CO)[C@@H](c2ccccc2-c2cccc(C)c2)[C@@H]1C#N`, the compound was called inactive.
Consider `COc1ccccc1CNC(=O)C[C@H]1C[C@@H]2c3cc(NC(=O)Nc4ccc(C(F)(F)F)cc4)ccc3O[C@@H]2[C@@H](CO)O1`, for which the compound was called inactive.
Turning to `CO[C@H]1CN(C)C(=O)c2cc(NC(=O)C3CC3)ccc2OC[C@H](C)N(Cc2cccc(F)c2)C[C@H]1C`, the outcome was inactive.
On to `O=C(c1ccccc1)N1CC[C@@H]2[C@@H](CO)Nc3ccc(-c4ccc(F)cc4)cc3[C@@H]21`, for which the call was inactive.
With `COc1ccc(C#Cc2ccc3c(c2)O[C@@H](CN(C)C(=O)Nc2cccc(OC)c2)[C@@H](C)CN([C@@H](C)CO)S3(=O)=O)cc1`, the call was inactive.
On to `Cc1ccccc1S(=O)(=O)N1[C@H](CO)[C@@H](c2ccc(C#CC3CCCCC3)cc2)[C@@H]1C#N`, for which the compound was classed as inactive.
The entry for `COCC(=O)N1CC2(C1)CN(Cc1cc(F)ccc1F)[C@H](CO)c1[nH]c3cc(OC)ccc3c12` is “inactive”; for `CO[C@@H]1CN(C)C(=O)c2ccc(NC(=O)c3nc4ccccc4s3)cc2OC[C@@H](C)N(Cc2cccnc2)C[C@H]1C` it is “inactive”.
As for `CO[C@@H]1CN(C)C(=O)c2ccc(NC(=O)c3nc4ccccc4s3)cc2OC[C@H](C)N(Cc2cccnc2)C[C@@H]1C`, the compound was classed as inactive.
As for `CO[C@@H]1CN(C)C(=O)c2cc(NC(=O)c3nc4ccccc4s3)ccc2OC[C@@H](C)N(Cc2ccccc2)C[C@H]1C`, the call was inactive.
On to `CO[C@@H]1CN(C)C(=O)c2ccc(NC(=O)c3nc4ccccc4s3)cc2OC[C@H](C)N(Cc2ccncc2)C[C@@H]1C`, for which the result was inactive.
As to `CC(=O)N1CC[C@@H]2[C@@H](CO)Nc3ccc(C#Cc4ccccc4F)cc3[C@@H]21`, the call was inactive.
The entry for `C/C=C/c1ccc([C@@H]2[C@@H](CO)N(CC3CCCC3)C23CN(S(=O)(=O)CC)C3)cc1` is “inactive”.
For the compound `COc1ccccc1CN1C[C@@H](C)[C@H](OC)CN(C)C(=O)c2ccc(NC(=O)Nc3ccccc3OC)cc2OC[C@H]1C`, the result was inactive.
On to `C[C@@H]1CN([C@H](C)CO)C(=O)c2cccc(NC(=O)CCCCCC(=O)Nc3ccccc3N)c2O[C@@H]1CN(C)S(=O)(=O)c1ccccc1`, for which the result was inactive.
Then `Cc1ccccc1S(=O)(=O)N1[C@H](C#N)[C@@H](c2ccc(C#CC3CC3)cc2)[C@@H]1CO`, with “inactive”; and `C[C@H](CO)N1C[C@H](C)[C@@H](CN(C)C(=O)c2ccc(F)cc2)Oc2ncc(/C=C/c3ccccc3)cc2C1=O`, with “inactive”; and `C[C@@H]1CN([C@@H](C)CO)S(=O)(=O)c2ccc(C#CC3(O)CCCC3)cc2O[C@H]1CN(C)C(=O)c1ccccc1`, with “inactive”.
For the compound `CN1c2ccc(-c3cccc(F)c3)cc2[C@@H]2[C@@H](CCN2C(=O)C2CC2)[C@@H]1CO`, the compound was classed as inactive.
On to `N#C[C@H]1[C@@H](c2ccccc2-c2ccccc2F)[C@@H](CO)N1C(=O)C1CCOCC1`, for which the call was inactive.
As to `CO[C@@H]1CN(C)C(=O)c2ccc(NC(=O)Nc3ccc(C(F)(F)F)cc3)cc2OC[C@H](C)NC[C@H]1C`, the compound was classed as inactive.
On to `CO[C@H]1CN(C)C(=O)c2ccc(NC(=O)Nc3ccc(C(F)(F)F)cc3)cc2OC[C@@H](C)NC[C@@H]1C`, for which the call was inactive.
Turning to `CO[C@@H]1CN(C)C(=O)c2ccc(NC(=O)Nc3ccc(C(F)(F)F)cc3)cc2OC[C@@H](C)NC[C@@H]1C`, the result was inactive.
For `CO[C@H]1CN(C)C(=O)c2ccc(NC(=O)Nc3ccc(C(F)(F)F)cc3)cc2OC[C@H](C)NC[C@H]1C`, the compound was called inactive.
Regarding `Cc1ccc(-c2ccccc2[C@H]2[C@@H](C#N)N(C(=O)NC3CCCC3)[C@H]2CO)cc1`, the call was inactive.
As to `COc1ccc(S(=O)(=O)N(C)C[C@@H]2Oc3cc(-c4ccccc4OC)ccc3S(=O)(=O)N([C@H](C)CO)C[C@H]2C)cc1`, the compound was classed as inactive.
Then `CCCC(=O)Nc1ccc2c(c1)OC[C@H](C)N(Cc1ccc(-c3ccccn3)cc1)C[C@H](C)[C@H](OC)CN(C)C2=O`, with “inactive”; and `CO[C@@H]1CN(C)C(=O)c2ccc(NC(=O)C3CC3)cc2OC[C@@H](C)N(Cc2cccc(F)c2)C[C@H]1C`, with “inactive”.
As for `CCC(=O)Nc1ccc2c(c1)C(=O)N(C)C[C@H](OC)[C@H](C)CN(Cc1cccc(F)c1)[C@@H](C)CO2`, the result was inactive.
Then `COc1ccc(CN(C)C[C@@H]2OCc3cn(nn3)CCCC(=O)N([C@H](C)CO)C[C@H]2C)cc1`, with “inactive”; and `COc1ccccc1CN1C[C@@H](C)[C@H](OC)CN(C)C(=O)c2cc(NC(=O)Nc3ccccc3OC)ccc2OC[C@H]1C`, with “inactive”.
In the case of `C[C@@H]1CN([C@H](C)CO)S(=O)(=O)c2ccc(C#Cc3ccccc3F)cc2O[C@H]1CN(C)C(=O)c1ccc2c(c1)OCO2`, the compound was classed as inactive.
Then `COc1cccc(C(=O)Nc2ccc3c(c2)C(=O)N(C)C[C@@H](OC)[C@H](C)CN(CCc2ccccc2)[C@H](C)CO3)c1`, with “inactive”; and `C/C=C/c1ccc2c(c1)[C@H]1[C@H](CCN1C(=O)c1ccc(F)cc1)[C@H](CO)N2`, with “inactive”.
The entry for `O=C(Nc1ccccc1F)N1C[C@@H]2[C@H](c3ccccc31)[C@H](CO)N2C(=O)C1CCOCC1` is “inactive”; for `COc1ccc2c3c([nH]c2c1)[C@@H](CO)N(Cc1cc(F)ccc1F)CC31CN(C(=O)C2CCC2)C1` it is “inactive”.
`CN(C)C(=O)c1ccc(-c2cccc(-c3nc(C(=O)NC4CCCC4)cc4c3[C@H](CCO)N([S@@](=O)C(C)(C)C)C4)c2)cc1`: the compound was classed as inactive.
Consider `CO[C@H]1CN(C)C(=O)c2ccc(NC(=O)c3cccc(Oc4ccccc4)c3)cc2OC[C@@H](C)NC[C@H]1C`, for which the compound was called inactive.
As to `CO[C@@H]1CN(C)C(=O)c2ccc(NC(=O)Nc3cccc(F)c3)cc2OC[C@H](C)NC[C@H]1C`, the compound was classed as inactive.
For the compound `COc1ccc(-c2ccc3c(c2)[C@H]2[C@H](CCN2Cc2ccncc2)[C@@H](CO)N3)cc1`, the outcome was inactive.
With `CC(C)NC(=O)Nc1ccc2c(c1)C(=O)N(C)[C@H]1CC[C@H](CC(=O)Nc3ccccc3)O[C@H]1CO2`, the outcome was inactive.
Then `CN1C(=O)c2cc(NC(=O)c3cccc(F)c3)ccc2OC[C@H]2O[C@H](CC(=O)NCC3CCCCC3)CC[C@H]21`, with “inactive”; and `CC(C)(C)[S@@](=O)N1Cc2cc(C(=O)N[C@@H]3CCN(Cc4ccccc4)C3)nc(-c3cccc(-c4ccncc4)c3)c2[C@H]1CCO`, with “inactive”; and `COc1cccc(-c2ccc3c(c2)[C@@H]2[C@@H](CCN2S(=O)(=O)c2cn(C)cn2)[C@@H](CO)N3)c1`, with “inactive”.
In the case of `N#Cc1ccc(-c2ccc3c(c2)[C@H]2[C@H](CCN2C(=O)C2CCCC2)[C@H](CO)N3)cc1`, the compound was called inactive.
Turning to `O=C(C[C@H]1CC[C@@H]2[C@H](COC[C@H](O)CN2Cc2cc(F)ccc2F)O1)N[C@@H]1CCN(Cc2ccccc2)C1`, the compound was classed as inactive.
For `COc1ccc2c3c([nH]c2c1)[C@H](CO)N(Cc1ccc(F)cc1)CC31CCN(Cc2ccccn2)CC1`, the call was inactive.
In the case of `COc1ccc2c3c([nH]c2c1)[C@@H](CO)N(Cc1nccs1)CC31CCN(Cc2nccs2)CC1`, the outcome was inactive.
As to `COc1cccc(CN2CC3(CCN(Cc4ccccn4)CC3)c3c([nH]c4cc(OC)ccc34)[C@@H]2CO)c1`, the compound was classed as inactive.
As for `COc1ccc2c3c([nH]c2c1)[C@@H](CO)N(Cc1ccc(Cl)cc1)CC31CCN(Cc2nccs2)CC1`, the compound was called inactive.
Regarding `COc1ccc2c3c([nH]c2c1)[C@H](CO)N(Cc1ccccc1)CC31CCN(CC2CC2)CC1`, the compound was called inactive.
With `COc1ccc2c3c([nH]c2c1)[C@H](CO)N(Cc1ccncc1)CC31CN(Cc2ccc(-c3ccccn3)cc2)C1`, the compound was classed as inactive.
Consider `C[C@@H]1CN([C@H](C)CO)C(=O)c2cc(NC(=O)CCC(F)(F)F)ccc2O[C@H]1CN(C)C(=O)NC1CCCCC1`, for which the result was inactive.
`O=C(C1CCCC1)N1CC[C@@H]2[C@H](CO)Nc3ccc(Br)cc3[C@@H]21`: the compound was classed as inactive.
As to `COc1ccc2c3c([nH]c2c1)[C@H](CO)N(Cc1ccccc1Cl)CC31CN(C(C)=O)C1`, the result was inactive.
For the compound `CC(C)(C)[S@@](=O)N1Cc2cc(C(=O)NC3CCC3)nc(-c3cccc(Br)c3)c2[C@H]1CCO`, the compound was called inactive.
As to `C[C@@H]1CN([C@@H](C)CO)C(=O)c2cccc(NC(=O)Nc3cccc4ccccc34)c2O[C@H]1CN(C)C(=O)NC1CCCCC1`, the result was inactive.
Turning to `COc1ccc2c3c([nH]c2c1)[C@H](CO)N(Cc1ccccc1F)CC31CN(C(=O)C2CCC2)C1`, the compound was classed as inactive.
